Measurements from PubChem BioAssay (EPA / NIEHS).
The source made the active and inactive calls. The calls were made as follows: active = hit-call score of the fitted dose curve at least 0.9, where 1 is the maximum; inactive = score below 0.9.

Experiments:
[1] = ATG_GLI_CIS: Attagene CIS-FACTORIAL HepG2 Assay for human Zinc Finger Protein GLI1 (AID 2282945); settings: HepG2, Attagene cis-factorial reporter mRNA, GLI element; actives raise or lower the signal
Procedure, shortened: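 Transiently transfected HepG2 cells report endogenous transcription factor activity via cis-element-driven reporter units. After 24 h compound exposure, reporter mRNA was measured by RT-PCR with capillary electrophoresis; bidirectional fitting against DMSO baseline.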

[2] = target: Bile acid receptor (Homo sapiens) (UniProt Q96RI1); test: ATG_IR1_CIS: Attagene CIS-FACTORIAL HepG2 Assay for human Nuclear Receptor Subfamily 1 Group H Member 4 (NR1H4), IR1 submotif (AID 2282946); settings: IR1 reporter transcription, actives raise or lower the signal
Sequence of Bile acid receptor (Homo sapiens) (Q96RI1 whole entry, looked up): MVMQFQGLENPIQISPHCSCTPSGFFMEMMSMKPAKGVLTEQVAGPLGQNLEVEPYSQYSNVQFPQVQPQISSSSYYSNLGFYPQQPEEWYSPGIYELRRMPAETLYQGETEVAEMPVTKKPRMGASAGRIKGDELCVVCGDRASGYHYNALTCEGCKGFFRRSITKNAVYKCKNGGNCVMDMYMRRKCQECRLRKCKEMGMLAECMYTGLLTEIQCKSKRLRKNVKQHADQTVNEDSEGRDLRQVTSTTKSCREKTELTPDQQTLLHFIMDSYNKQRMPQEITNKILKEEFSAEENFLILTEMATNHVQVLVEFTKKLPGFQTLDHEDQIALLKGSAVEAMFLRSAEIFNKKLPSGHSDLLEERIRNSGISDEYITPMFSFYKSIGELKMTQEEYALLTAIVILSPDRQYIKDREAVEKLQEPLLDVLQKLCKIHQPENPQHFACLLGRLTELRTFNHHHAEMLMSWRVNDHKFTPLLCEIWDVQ
Procedure, shortened: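 HepG2 cells transiently transfected with multiple cis-promoter-driven reporter units to measure endogenous transcription factor activity; 24 h exposure. Reporter mRNA read by RT-PCR, FAM labelling, HpaI digestion and capillary electrophoresis. Bidirectional fit versus DMSO.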

[3] = ATG_GRE_CIS: Attagene CIS-FACTORIAL HepG2 Assay for human Glucocorticoid Response Elements (GRE) (AID 2282947); settings: HepG2 GRE cis-reporter, Attagene multiplex mRNA; actives raise or lower the signal
Procedure, shortened: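 Transiently transfected HepG2 cells carrying GRE cis-reporter units (endogenous TF activity) dosed 24 h; reporter mRNA quantified by RT-PCR, 6-FAM labelling, HpaI digestion and capillary electrophoresis. Bidirectional fit versus DMSO baseline.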

[4] = ATG_ISRE_CIS: Attagene CIS-FACTORIAL HepG2 Assay for human Interferon Regulatory Factor 1 (IRF1) binding to an Interferon-Stimulated Response Element (ISRE) (AID 2282948); settings: HepG2 ISRE cis-reporter (Attagene), mRNA transcription readout; actives raise or lower the signal
Procedure, shortened: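 Quantitation relies on labelled RT-PCR fragments separated by capillary electrophoresis. Human HepG2 cells bearing cis-promoter reporter constructs were treated 24 h; DMSO served as baseline for bidirectional fitting.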

[5] = ATG_M_32_CIS: Attagene CIS-FACTORIAL HepG2 Assay for M32 Transcription Factor (Internal Marker) (AID 2282949); settings: HepG2 Attagene cis-factorial M32 reporter, mRNA; actives raise or lower the signal;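 also: background control marker of the multiplexed CIS panel rather than a real target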
Procedure, shortened: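 Fluorescent capillary electrophoresis peaks of HpaI-digested, FAM-labelled RT-PCR reporter products give the signal. Source: transiently transfected human liver HepG2 cells, 24 h after chemical dosing; bidirectional fitting against DMSO.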

[6] = ATG_M_06_CIS: Attagene CIS-FACTORIAL HepG2 Assay for M06 Transcription Factor (Internal Marker) (AID 2282950); settings: HepG2 Attagene CIS-FACTORIAL M06 internal marker reporter; actives raise or lower the signal
Procedure, shortened: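 Cells (HepG2, transiently carrying cis-driven reporter units) receive chemical for 24 h before RNA isolation. Reporter cDNA is PCR-amplified, FAM-labelled by primer extension, HpaI-digested and sized on a capillary analyser.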

[7] = target: Hypoxia-inducible factor 1-alpha (Homo sapiens) (UniProt Q16665); test: ATG_HIF1a_CIS: Attagene CIS-FACTORIAL HepG2 Assay for human Hypoxia Inducible Factor 1 (HIF1A) (AID 2282951); settings: HepG2 Attagene cis-factorial HIF1a reporter transcription; actives raise or lower the signal
Sequence of Hypoxia-inducible factor 1-alpha (Homo sapiens) (Q16665 whole entry, looked up): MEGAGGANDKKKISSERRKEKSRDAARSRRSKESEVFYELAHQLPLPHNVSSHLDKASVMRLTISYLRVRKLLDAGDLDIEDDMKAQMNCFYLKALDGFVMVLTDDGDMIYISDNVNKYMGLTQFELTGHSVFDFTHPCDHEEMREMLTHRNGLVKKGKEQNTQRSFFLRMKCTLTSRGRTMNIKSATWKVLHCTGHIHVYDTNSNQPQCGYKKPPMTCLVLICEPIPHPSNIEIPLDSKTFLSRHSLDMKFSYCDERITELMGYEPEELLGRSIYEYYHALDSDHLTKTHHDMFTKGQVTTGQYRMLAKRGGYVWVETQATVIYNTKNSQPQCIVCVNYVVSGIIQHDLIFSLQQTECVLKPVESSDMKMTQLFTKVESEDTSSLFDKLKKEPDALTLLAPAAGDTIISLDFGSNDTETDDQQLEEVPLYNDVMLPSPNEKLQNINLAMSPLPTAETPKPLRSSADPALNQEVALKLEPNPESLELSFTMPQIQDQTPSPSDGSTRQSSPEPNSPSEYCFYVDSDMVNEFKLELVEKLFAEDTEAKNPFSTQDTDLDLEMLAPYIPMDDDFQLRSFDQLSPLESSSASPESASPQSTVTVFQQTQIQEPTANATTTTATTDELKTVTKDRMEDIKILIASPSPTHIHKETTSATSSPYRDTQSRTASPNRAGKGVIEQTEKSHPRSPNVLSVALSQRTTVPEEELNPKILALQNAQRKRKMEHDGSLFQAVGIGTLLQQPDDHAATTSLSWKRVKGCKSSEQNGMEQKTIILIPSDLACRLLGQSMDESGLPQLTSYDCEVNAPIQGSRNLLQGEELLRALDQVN
Procedure, shortened: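 Dosed 24 h, transfected HepG2 cells yielded total RNA whose reporter transcripts were RT-PCR-amplified and sized by capillary electrophoresis using fluorescent labelling; DMSO defined baseline, with gain and loss of signal both fitted.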

[8] = target: Hepatocyte nuclear factor 6 (Homo sapiens) (UniProt Q9UBC0); test: ATG_HNF6_CIS: Attagene CIS-FACTORIAL HepG2 Assay for human Hepatocyte Nuclear Factor 6 (HNF6) (AID 2282952); settings: HepG2 Attagene cis-factorial HNF6 reporter transcription; actives raise or lower the signal
Sequence of Hepatocyte nuclear factor 6 (Homo sapiens) (Q9UBC0 whole entry, looked up): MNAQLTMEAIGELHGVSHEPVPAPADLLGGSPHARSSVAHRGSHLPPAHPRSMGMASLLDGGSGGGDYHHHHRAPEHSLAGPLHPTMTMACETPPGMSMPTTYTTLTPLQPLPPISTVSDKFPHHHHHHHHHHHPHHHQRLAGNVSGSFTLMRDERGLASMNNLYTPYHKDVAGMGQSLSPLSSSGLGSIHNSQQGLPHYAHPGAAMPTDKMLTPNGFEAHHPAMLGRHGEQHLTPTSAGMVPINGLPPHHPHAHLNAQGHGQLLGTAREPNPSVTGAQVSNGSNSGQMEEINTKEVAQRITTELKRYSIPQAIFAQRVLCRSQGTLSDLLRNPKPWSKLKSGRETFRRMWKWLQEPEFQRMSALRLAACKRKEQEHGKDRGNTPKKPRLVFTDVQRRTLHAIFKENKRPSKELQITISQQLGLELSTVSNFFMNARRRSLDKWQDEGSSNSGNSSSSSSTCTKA
Procedure, shortened: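 HepG2, transient MRTU transfection (cis promoters); 24 h chemical exposure; total RNA → oligo(dT) RT → PCR → 6-FAM labelling → HpaI cut → CE; bidirectional fit vs DMSO.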

[9] = target: Heat shock factor protein 1 (Homo sapiens) (UniProt Q00613); test: ATG_HSE_CIS: Attagene CIS-FACTORIAL HepG2 Assay for human Heat Shock Transcription Factor 1 (HSE) (AID 2282953); settings: HepG2 HSE cis-reporter, Attagene RNA transcription; actives raise or lower the signal
Sequence of Heat shock factor protein 1 (Homo sapiens) (Q00613 whole entry, looked up): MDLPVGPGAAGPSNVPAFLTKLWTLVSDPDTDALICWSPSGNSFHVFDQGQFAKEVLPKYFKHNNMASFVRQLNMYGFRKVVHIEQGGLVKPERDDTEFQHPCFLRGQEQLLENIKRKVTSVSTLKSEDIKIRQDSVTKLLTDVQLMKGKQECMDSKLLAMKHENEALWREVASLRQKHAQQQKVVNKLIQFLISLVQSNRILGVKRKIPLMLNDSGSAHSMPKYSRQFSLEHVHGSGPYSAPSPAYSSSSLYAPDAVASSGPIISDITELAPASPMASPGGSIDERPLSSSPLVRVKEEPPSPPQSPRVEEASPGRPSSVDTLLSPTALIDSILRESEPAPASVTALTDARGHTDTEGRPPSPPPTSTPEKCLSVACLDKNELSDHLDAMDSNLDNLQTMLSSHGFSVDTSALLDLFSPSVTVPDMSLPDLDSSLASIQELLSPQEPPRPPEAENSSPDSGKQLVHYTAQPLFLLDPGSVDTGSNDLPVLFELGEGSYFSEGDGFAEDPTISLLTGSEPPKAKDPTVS
Procedure, shortened: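 Liver-derived HepG2 cells carry transiently introduced multiple reporter units governed by cis promoters. Reporter RNA measured 24 h post-dose through reverse transcription, PCR amplification, fluorescent labelling and capillary electrophoresis, normalised to DMSO.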

[10] = ATG_MRE_CIS: Attagene CIS-FACTORIAL HepG2 Assay for human Metal Responsive Element (MRE) (AID 2282954); settings: HepG2 MRE cis-reporter transcription, Attagene multiplex; actives raise or lower the signal
Procedure, shortened: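 HepG2 cells transiently transfected with cis-element-driven reporter units; mRNA measured 24 h after dosing. Reporter transcripts quantified by RT-PCR, FAM labelling, HpaI digestion and capillary electrophoresis; bidirectional fit versus DMSO.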

[11] = ATG_PBREM_CIS: Attagene CIS-FACTORIAL HepG2 Assay for human Phenobarbital-responsive Enhancer Module (PBREM) (AID 2282955); settings: HepG2 PBREM cis-reporter, Attagene multiplexed transcription; actives raise or lower the signal
Procedure, shortened: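 Transfected liver-derived HepG2 cells exposed 24 h; PBREM reporter transcript quantified via RT-PCR and capillary electrophoresis, with activity in either direction referenced to DMSO.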

[12] = target: Paired box protein Pax-6 (Homo sapiens) (UniProt P26367); test: ATG_Pax6_CIS: Attagene CIS-FACTORIAL HepG2 Assay for human Paired Box 6 (PAX6) (AID 2282956); settings: HepG2 CIS-FACTORIAL PAX6 reporter transcription, RNA readout; actives raise or lower the signal
Sequence of Paired box protein Pax-6 (Homo sapiens) (P26367 whole entry, looked up): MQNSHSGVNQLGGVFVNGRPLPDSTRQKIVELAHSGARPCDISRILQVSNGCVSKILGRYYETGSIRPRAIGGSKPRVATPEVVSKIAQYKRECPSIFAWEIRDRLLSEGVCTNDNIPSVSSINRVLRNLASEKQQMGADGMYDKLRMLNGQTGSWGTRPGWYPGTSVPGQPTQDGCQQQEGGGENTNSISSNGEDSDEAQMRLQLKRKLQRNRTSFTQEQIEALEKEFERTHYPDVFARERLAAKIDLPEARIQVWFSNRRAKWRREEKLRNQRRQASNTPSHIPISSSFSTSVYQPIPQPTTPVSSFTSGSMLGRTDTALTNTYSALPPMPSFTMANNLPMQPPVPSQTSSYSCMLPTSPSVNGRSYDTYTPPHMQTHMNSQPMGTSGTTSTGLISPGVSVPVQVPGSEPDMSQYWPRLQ
Procedure, shortened: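 After twenty-four hours of chemical exposure, transfected HepG2 cells are harvested for RNA. Cis-promoter reporter transcripts are amplified, fluorescently labelled and sized by capillary electrophoresis, with gain and loss of signal scored against DMSO.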

[13] = ATG_PXRE_CIS: Attagene CIS-FACTORIAL HepG2 Assay for human Pregnane X Receptor Element (PXRE) (AID 2282957); settings: HepG2 Attagene CIS-FACTORIAL PXRE reporter, mRNA; actives raise or lower the signal
Procedure, shortened: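 Transfect HepG2 with MRTUs (cis promoter elements); dose chemical, incubate 24 h; isolate RNA, RT with oligo(dT), PCR, 6-FAM label, HpaI cut, CE. Gain/loss fit vs DMSO.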

[14] = ATG_RORE_CIS: Attagene CIS-FACTORIAL HepG2 Assay for human RAR-related Orphan Receptor Element (RORE) (AID 2282959); settings: HepG2 Attagene cis-factorial RORE reporter, mRNA; actives raise or lower the signal
Procedure, shortened: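 Transiently transfected HepG2 reporter cells were treated 24 h. Reporter transcripts were detected by RT-PCR and capillary electrophoresis, with bidirectional fitting against DMSO.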

[15] = ATG_Sox_CIS: Attagene CIS-FACTORIAL HepG2 Assay for human SRY-box transcription factor (SOX) (AID 2282960); settings: HepG2 Attagene cis-factorial SOX reporter, mRNA; actives raise or lower the signal
Procedure, shortened: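 Gain- or loss-of-signal endpoint, fitted bidirectionally with DMSO as negative control. Based on reporter mRNA from transfected HepG2 cells harvested 24 h post-treatment and quantified via RT-PCR and capillary electrophoresis.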

[16] = target: Transcription factor Sp1 (Homo sapiens) (UniProt P08047); test: ATG_Sp1_CIS: Attagene CIS-FACTORIAL HepG2 Assay for human Specificity Protein 1 (Sp1) (AID 2282961); settings: HepG2 Sp1 cis-reporter transcription, actives raise or lower the signal
Sequence of Transcription factor Sp1 (Homo sapiens) (P08047 whole entry, looked up, the tested form may be a part): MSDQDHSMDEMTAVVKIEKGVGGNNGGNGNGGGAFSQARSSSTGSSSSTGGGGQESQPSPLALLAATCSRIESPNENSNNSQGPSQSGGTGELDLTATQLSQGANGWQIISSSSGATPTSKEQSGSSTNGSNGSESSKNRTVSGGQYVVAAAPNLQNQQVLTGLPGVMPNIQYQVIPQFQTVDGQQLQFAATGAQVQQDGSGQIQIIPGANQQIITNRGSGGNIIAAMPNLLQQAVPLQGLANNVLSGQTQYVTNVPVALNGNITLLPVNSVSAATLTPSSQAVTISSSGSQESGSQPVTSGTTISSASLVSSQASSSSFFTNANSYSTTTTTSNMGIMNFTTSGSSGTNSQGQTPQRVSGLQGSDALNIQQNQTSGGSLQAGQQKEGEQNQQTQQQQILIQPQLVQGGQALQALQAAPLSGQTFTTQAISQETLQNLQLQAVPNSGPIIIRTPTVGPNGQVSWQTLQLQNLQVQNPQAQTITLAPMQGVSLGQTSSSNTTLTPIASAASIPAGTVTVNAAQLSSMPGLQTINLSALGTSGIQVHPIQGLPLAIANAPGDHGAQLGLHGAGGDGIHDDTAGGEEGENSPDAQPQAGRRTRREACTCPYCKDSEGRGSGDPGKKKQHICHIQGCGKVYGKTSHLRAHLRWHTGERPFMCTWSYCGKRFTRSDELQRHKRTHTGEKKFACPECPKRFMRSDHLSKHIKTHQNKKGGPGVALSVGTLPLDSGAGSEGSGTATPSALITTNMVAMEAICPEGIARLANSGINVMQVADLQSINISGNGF
Procedure, shortened: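 Endpoint reflects endogenous Sp1 transcriptional activity, not an exogenous fusion protein: HepG2 cells with transfected cis-regulated reporters, 24 h dosing, RT-PCR/capillary electrophoresis mRNA read-out, DMSO-normalised bidirectional fit.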

[17] = ATG_SREBP_CIS: Attagene CIS-FACTORIAL HepG2 Assay for human Sterol Regulatory Element Binding (SREBP) (AID 2282962); settings: HepG2 Attagene cis-factorial SREBP reporter, mRNA; actives raise or lower the signal
Procedure, shortened: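 Twenty-four hours after chemical dosing of transfected HepG2 cultures, reporter RNA was converted to cDNA, amplified, end-labelled with 6-FAM and resolved by capillary electrophoresis. Responses were fitted relative to DMSO.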

[18] = target: Signal transducer and activator of transcription 3 (Homo sapiens) (UniProt P40763); test: ATG_STAT3_CIS: Attagene CIS-FACTORIAL HepG2 Assay for human Signal Transducer and Activator of Transcription 3 (STAT3) (AID 2282963); settings: HepG2, Attagene cis-factorial STAT3 reporter transcription; actives raise or lower the signal
Sequence of Signal transducer and activator of transcription 3 (Homo sapiens) (P40763 whole entry, looked up): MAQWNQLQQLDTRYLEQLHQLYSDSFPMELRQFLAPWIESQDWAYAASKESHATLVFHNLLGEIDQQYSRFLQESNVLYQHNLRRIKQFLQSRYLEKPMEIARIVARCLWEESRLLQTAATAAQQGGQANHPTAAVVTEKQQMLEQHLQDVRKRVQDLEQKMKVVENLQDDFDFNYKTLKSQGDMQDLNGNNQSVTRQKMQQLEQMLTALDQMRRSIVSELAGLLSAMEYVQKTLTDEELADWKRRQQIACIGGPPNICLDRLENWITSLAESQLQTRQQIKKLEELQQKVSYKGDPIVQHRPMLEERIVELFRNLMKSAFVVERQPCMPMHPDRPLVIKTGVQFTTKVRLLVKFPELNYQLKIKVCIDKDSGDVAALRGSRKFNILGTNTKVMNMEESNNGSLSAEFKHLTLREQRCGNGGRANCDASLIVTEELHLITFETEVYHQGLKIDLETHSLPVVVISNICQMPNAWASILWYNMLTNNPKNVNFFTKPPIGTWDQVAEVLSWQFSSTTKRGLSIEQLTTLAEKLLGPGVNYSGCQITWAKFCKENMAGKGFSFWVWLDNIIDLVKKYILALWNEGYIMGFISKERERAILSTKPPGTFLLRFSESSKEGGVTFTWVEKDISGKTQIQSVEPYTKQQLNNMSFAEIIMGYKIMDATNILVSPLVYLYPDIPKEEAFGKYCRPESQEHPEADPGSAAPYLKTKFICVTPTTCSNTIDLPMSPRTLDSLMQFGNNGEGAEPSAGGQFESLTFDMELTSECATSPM
Procedure, shortened: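 HepG2 cells transiently transfected with multiple cis-element-driven reporter units report endogenous transcription factor activity. After 24 h compound exposure, reporter mRNA is measured by RT-PCR, 6-FAM labelling, HpaI digestion and capillary electrophoresis. Fitted bidirectionally versus DMSO.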

[19] = ATG_TA_CIS: Attagene CIS-FACTORIAL HepG2 Assay for human TA Basal Promoter (AID 2282964); settings: HepG2 Attagene CIS-factorial TA basal promoter reporter; actives raise or lower the signal
Procedure, shortened: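 Background internal-marker endpoint from a 52-component HepG2 cis-reporter panel. Cells treated 24 h; reporter transcripts quantified via RT-PCR and CE fluorescence against DMSO baseline.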

[20] = ATG_PPRE_CIS: Attagene CIS-FACTORIAL HepG2 Assay for human Peroxisome Proliferator-activated Response Element (PPRE) (AID 2282958); settings: HepG2 PPRE cis-element reporter, Attagene transcription factor profiling; actives raise or lower the signal
Procedure, shortened: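 Measured endpoint: PPRE-controlled reporter mRNA, detected by RT-PCR and capillary electrophoresis fluorescence, from transiently transfected HepG2 cells 24 h after dosing. Curves fitted in both directions using DMSO baseline.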

Measured: AC50

CCC(C)(C)c1cc(O)c(C(C)(C)CC)cc1O
active: [1] 6.82 µM | [2] 24.2 µM | [3] 24.8 µM | [4] 20.2 µM | [7] 10.7 µM | [8] 30 µM | [9] 49.3 µM | [10] 16.2 µM | [12] 68.9 µM | [15] 100 µM | [16] 4.19 µM | [17] 4.61 µM
inactive: [5] | [6] | [11] | [13] | [14] | [18] | [19]

CN1CCc2cccc3c2[C@H]1Cc1ccc(O)c(O)c1-3
inactive: [1] | [2] | [3] | [5] | [6] | [8] | [9] | [10] | [11] | [12] | [16] | [18] | [19]
active: [4] 13.3 µM | [13] 1.26 µM | [17] 13.3 µM

CCCCCCC(O)CCOC(C)=O (centres undefined)
active: [13] 18.6 µM
inactive: [1] | [2] | [4] | [5] | [6] | [7] | [8] | [9] | [10] | [12] | [20] | [14] | [16] | [17] | [19]

O=C1CCC(=O)N1
active: [7] 28.2 µM
inactive: [1] | [2] | [3] | [4] | [5] | [6] | [8] | [9] | [10] | [12] | [13] | [20] | [14] | [16] | [17] | [18] | [19]

CC(=N[Si](C)(C)C)O[Si](C)(C)C
inactive: [1] | [2] | [3] | [4] | [5] | [6] | [8] | [9] | [10] | [11] | [12] | [13] | [20] | [14] | [15] | [16] | [17] | [18] | [19]

CC1COC(=O)O1 (centres undefined)
inactive: [1] | [2] | [3] | [4] | [5] | [6] | [7] | [8] | [9] | [10] | [11] | [12] | [14] | [15] | [16] | [18] | [19]
active: [13] 40.3 µM

CC(=O)CC(=O)N(C)C
inactive: [1] | [2] | [3] | [4] | [5] | [6] | [7] | [8] | [9] | [10] | [12] | [13] | [14] | [15] | [16] | [17] | [18] | [19]
